The nature of test [1]: qHTS assay to test for compound auto fluorescence at 535 nm (green) in HEK293 cells (AID 720680). (qHTS replaces the single test concentration by a dilution series.)
Test [2] can be described thus: qHTS assay to test for compound auto fluorescence at 460 nm (blue) in HEK293 cell free culture (AID 720681). The method in brief:
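Test compounds were pinned into cell-free culture medium (DMEM with 10% FBS) and fluorescence was read directly at Ex/Em 405/460 nm. Signals were expressed as fluorescence equivalents of triamterene, with DMSO vehicle as control.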

A short description of test [3]: qHTS assay to test for compound auto fluorescence at 535 nm (green) in HEK293 cell free culture (AID 720682). The method in brief:
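No cells present: wells hold DMEM supplemented with 10% FBS, into which compound or vehicle is pinned. Green emission is then recorded (485 nm excitation, 535 nm emission) and scaled to fluorescein.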

Test [4] can be described thus: qHTS assay to test for compound auto fluorescence at 590 nm (red) in HEK293 cell free culture (AID 720683). The method in brief: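 Tox21 10K library compounds were pinned into cell-free DMEM with 10% FBS and fluorescence was read at excitation 540 nm. Activity is expressed as Rose Bengal sodium equivalency.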
Test [5] is described as follows: qHTS assay to test for compound auto fluorescence at 460 nm (blue) in HepG2 cell free culture (AID 720685). The method in brief: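 Compound (23 nL) or DMSO pinned into cell-free MEM with 10% FBS; blue fluorescence read at 405/460 nm excitation/emission, expressed as auto-fluorescence equivalency to triamterene.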
A short description of test [6]: qHTS assay to test for compound auto fluorescence at 535 nm (green) in HepG2 cell free culture (AID 720686).
A short description of test [7]: qHTS assay to test for compound auto fluorescence at 460 nm (blue) in HepG2 cells (AID 720687). The method in brief: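 Cells (2,000/well in MEM with 10% FBS) attached overnight at 37 C, then were exposed to compound or DMSO for 1 hr at 37 C, 5% CO2. Fluorescence read at Ex/Em 405/460 nm, expressed as triamterene-equivalent signal.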
Test [8] concerns the target Glucocorticoid receptor (Homo sapiens) (UniProt P04150). Nature of the test: qHTS assay to identify small molecule agonists of the glucocorticoid receptor (GR) signaling pathway (AID 720691; active = well fitted activation curve with a large enough effect in the signal ratio in the repeat runs, not every such curve was filed as active; the % refers to the signal ratio). The method in brief: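 Beta-lactamase reporter activity, read as fluorescence intensity, was measured in GR-bla HeLa cells exposed to compounds for 18 h at 37 C and then loaded with LiveBLAzer B/G FRET substrate for 2 h at room temperature.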

A short description of test [9]: qHTS assay to identify small molecule antagonists of the glucocorticoid receptor (GR) signaling pathway - cell viability counter screen (AID 720693). Note: nearly all actives have a fitted effect of over 55% in size.
A short description of test [10]: qHTS assay for identifying genotoxic compounds that show differential cytotoxicity against isogenic chicken DT40 cell lines with known DNA damage response pathways - wild type cell line (AID 743012). Note: nearly all actives have a fitted effect of over 60% in size. The method in brief:
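Quantitative HTS on parental DT40 cells: 40 h compound treatment at 37 C/5% CO2, with viability then determined by CellTiter-Glo luminescence. Values serve as the DNA repair-proficient reference for differential cytotoxicity.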

Test [11] is described as follows: qHTS assay for identifying genotoxic compounds that show differential cytotoxicity against isogenic chicken DT40 cell lines with known DNA damage response pathways - Rev3 mutant cell line (AID 743014). Note: nearly all actives have a fitted effect of over 55% in size.
The nature of test [12]: qHTS assay to identify small molecule antagonists of the androgen receptor (AR) signaling pathway - cell viability counter screen (AID 743033; note: nearly all actives have a fitted effect of over 45% in size; note: potency is the fitted concentration of half-maximal effect).
The target of test [13] is Glucocorticoid receptor (Homo sapiens) (UniProt P04150). Nature of the test: qHTS assay to identify small molecule antagonists of the glucocorticoid receptor (GR) signaling pathway (AID 720692; active = well fitted inhibition curve with a large enough effect in the signal ratio in the repeat runs, not every such curve was filed as active; the % refers to the signal ratio). The method in brief: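 Fluorescence from cleaved LiveBLAzer B/G FRET substrate reports GRE-driven beta-lactamase in HeLa cells; compounds are tested against 5 nM dexamethasone (final) over 18 h at 37 C, substrate incubation 2 h at room temperature.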

Test [14] has as its target Androgen receptor (Homo sapiens) (UniProt P10275). Nature of the test: qHTS assay to identify small molecule antagonists of the androgen receptor (AR) signaling pathway (AID 743035; active = well fitted inhibition curve with a large enough effect in the signal ratio in the repeat runs, not every such curve was filed as active; the % refers to the signal ratio). The method in brief:
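Cell line: GeneBLAzer AR-UAS-bla GripTite (HEK293). Stimulus: R1881 added after compound. Exposure: 16 h, 37C, 5% CO2. Readout: LiveBLAzer B/G FRET fluorescence after 2 h at room temperature.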

For test [15] the target is unchanged. Nature of the test: qHTS assay to identify small molecule agonists of the androgen receptor (AR) signaling pathway using the MDA cell line (AID 743040; note: nearly all actives have a fitted effect of over 20% in size). The method in brief: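 Luminescence from ONE-Glo, read after 30 min at room temperature, reflects MMTV-driven luciferase in MDA-kb2 cells (AR- and GR-responsive). Treatment lasted 16 h at 37C, 0% CO2.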
Test [16] is described as follows: qHTS assay to identify small molecule antagonists of the androgen receptor (AR) signaling pathway using the MDA cell line - cell viability counter screen (AID 743041; note: nearly all actives have a fitted effect of over 45% in size). The method in brief: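 Viability counter screen run alongside the AR antagonist reporter: cells seeded 5 h before compound, R1881 added, 16 h incubation at 37C without CO2, fluorescent CellTiter-Fluor signal quantified.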

The target in test [17] is Androgen receptor (Homo sapiens) (UniProt P10275). Nature of the test: qHTS assay to identify small molecule antagonists of the androgen receptor (AR) signaling pathway using the MDA cell line (AID 743042; note: nearly all actives have a fitted effect of over 55% in size). The method in brief:
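MDA-kb2 cells (human breast carcinoma, stably carrying an MMTV-luciferase reporter responsive to AR and GR) were plated at 3,000 cells/well and preincubated 5 hr at 37C, then given compound plus R1881 agonist for 16 h. ONE-Glo luminescence was read.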

Test [18] in a line: qHTS assay for identifying genotoxic compounds that show differential cytotoxicity against isogenic chicken DT40 cell lines with known DNA damage response pathways - Rad54/Ku70 mutant cell line (AID 743015). Note: nearly all actives have a fitted effect of over 60% in size. Note: potency is the fitted concentration of half-maximal effect.
The nature of test [19]: qHTS assay to test for compound auto fluorescence at 590 nm (red) in HepG2 cell free culture (AID 720684). The method in brief: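 Measured in medium alone (MEM containing 10% FBS) following pintool addition of compound; emission at 590 nm with 540 nm excitation, referenced to Rose Bengal sodium.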
Test [20] deals with Androgen receptor (Homo sapiens) (UniProt P10275). Nature of the test: qHTS assay to identify small molecule agonists of the androgen receptor (AR) signaling pathway (AID 743036; active = well fitted activation curve with a large enough effect in the signal ratio in the repeat runs, with a control signal flat, not every such curve was filed as active; the % refers to the signal ratio). The method in brief:
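Quantitative HTS of the Tox21 10K library in HEK293 cells bearing a stably integrated UAS-controlled beta-lactamase reporter. Compound exposure lasted 16 h at 37C. Reporter activity was detected by FRET substrate fluorescence after 2 h at room temperature.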

A number with no mark means an inactive call. Records with an inconclusive call do not appear. Active and inactive are the calls of the source. Unless noted, calls come from the whole dose curve; as a rule, active = well fitted curve in the direction sought with a large enough effect in the repeat runs; inconclusive = weak or mixed curves; inactive = no such curve, though single readings can be large; an effect the other way counts as inactive or inconclusive.
% is set by controls: 0 for no effect and ±100 for the full control effect.

Chain of Androgen receptor (Homo sapiens) (P10275 whole entry, looked up): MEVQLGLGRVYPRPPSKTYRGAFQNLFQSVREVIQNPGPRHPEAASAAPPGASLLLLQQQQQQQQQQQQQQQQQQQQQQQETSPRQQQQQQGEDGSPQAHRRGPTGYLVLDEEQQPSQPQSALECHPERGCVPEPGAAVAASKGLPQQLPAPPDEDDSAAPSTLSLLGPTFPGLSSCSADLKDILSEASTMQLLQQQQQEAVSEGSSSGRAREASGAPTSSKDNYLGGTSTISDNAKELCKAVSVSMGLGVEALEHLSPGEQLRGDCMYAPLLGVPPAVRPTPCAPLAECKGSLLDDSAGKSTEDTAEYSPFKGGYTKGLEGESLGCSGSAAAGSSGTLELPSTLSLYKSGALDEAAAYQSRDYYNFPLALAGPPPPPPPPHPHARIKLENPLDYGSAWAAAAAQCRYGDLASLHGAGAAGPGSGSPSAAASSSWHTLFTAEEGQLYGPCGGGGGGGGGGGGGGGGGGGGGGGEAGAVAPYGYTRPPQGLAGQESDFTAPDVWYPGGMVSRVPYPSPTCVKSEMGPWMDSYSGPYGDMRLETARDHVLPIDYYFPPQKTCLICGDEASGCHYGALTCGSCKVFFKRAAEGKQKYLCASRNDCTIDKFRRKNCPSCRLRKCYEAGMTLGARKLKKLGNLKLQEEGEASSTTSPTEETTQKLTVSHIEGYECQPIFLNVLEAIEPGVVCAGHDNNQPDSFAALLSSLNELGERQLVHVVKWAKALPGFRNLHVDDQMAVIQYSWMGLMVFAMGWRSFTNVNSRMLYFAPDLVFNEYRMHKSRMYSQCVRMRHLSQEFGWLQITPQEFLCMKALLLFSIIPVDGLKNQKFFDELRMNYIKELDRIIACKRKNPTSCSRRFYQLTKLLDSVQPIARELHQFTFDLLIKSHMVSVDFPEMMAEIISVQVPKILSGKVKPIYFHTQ
Chain of Glucocorticoid receptor (Homo sapiens) (P04150 whole entry, looked up): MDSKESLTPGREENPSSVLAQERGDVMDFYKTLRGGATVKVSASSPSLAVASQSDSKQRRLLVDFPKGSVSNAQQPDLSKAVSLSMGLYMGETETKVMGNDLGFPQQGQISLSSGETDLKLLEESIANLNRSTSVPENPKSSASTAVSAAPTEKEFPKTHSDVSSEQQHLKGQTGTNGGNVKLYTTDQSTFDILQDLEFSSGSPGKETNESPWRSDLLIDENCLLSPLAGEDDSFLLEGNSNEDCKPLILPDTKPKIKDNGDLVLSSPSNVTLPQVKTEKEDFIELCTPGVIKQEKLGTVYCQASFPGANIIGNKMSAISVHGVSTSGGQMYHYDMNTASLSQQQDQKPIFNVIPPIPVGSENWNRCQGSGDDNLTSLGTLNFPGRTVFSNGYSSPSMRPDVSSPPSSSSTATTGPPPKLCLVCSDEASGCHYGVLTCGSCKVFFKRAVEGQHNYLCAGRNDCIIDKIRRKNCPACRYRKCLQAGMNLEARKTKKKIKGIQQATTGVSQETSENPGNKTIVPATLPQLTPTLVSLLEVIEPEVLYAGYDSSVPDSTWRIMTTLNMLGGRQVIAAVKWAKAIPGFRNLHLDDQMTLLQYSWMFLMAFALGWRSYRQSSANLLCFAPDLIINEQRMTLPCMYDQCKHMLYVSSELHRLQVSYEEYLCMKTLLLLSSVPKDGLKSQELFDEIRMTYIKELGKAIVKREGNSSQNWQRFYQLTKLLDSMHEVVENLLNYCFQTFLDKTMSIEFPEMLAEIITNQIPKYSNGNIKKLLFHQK

Consider `N[C@@H](COP(=O)(O)O)C(=O)O`, for which the outcome in test [1], in [2], in [3], in test [4], in test [5] and in [6] was inactive. Also, the outcome in test [7] and in [9] was inactive. For the same compound, the Potency entry in test [8], in test [10], in [11] and in test [12] was “inactive” throughout.

Take `CCCCOC(=O)c1ccccc1`: the compound was classed as inactive in test [1], in test [2], in [3], in test [4], in [5] and in test [7]. The call in test [13], in test [9] and in test [15] was inactive. In addition, the Potency entry in test [8], in [10], in test [12], in test [14], in test [16] and in [17] was “inactive” throughout.

Turning to `O=Cc1ccc(Cl)c(Cl)c1`, the call in [1], in test [2], in test [3], in test [4], in test [5] and in test [6] was inactive. Besides, the compound was classed as inactive in [7], in [13] and in test [9]. Further, the Potency entry in test [8], in test [10], in [18], in test [12] and in test [16] was “inactive” each time.

Turning to `OC[C@H](Cc1cccc(O)c1)[C@H](CO)Cc1cccc(O)c1`, the result in [1], in [2], in [3], in test [4], in [5] and in test [6] was inactive. Besides, the result in test [7], in test [13] and in test [9] was inactive. The Potency entry in test [8], in [12] and in [16] was “inactive” in each case.

In the case of `C[C@@H](O)[C@H]1C(=O)N2C(C(=O)O)=C(SCCN=CN)C[C@H]12`, the fluorescence, % of fluorescein in test [1] was 0.0698% [at 18.6 µM]. Also, the fluorescence, % of fluorescent control was 1.12% [at 18.6 µM] in test [2], -0.0922% [at 18.6 µM] in test [4], 1.1% [at 18.6 µM] in [5] and 0.982% [at 18.6 µM] in test [7]. The activity change in test [3] is -0.0504% [at 18.6 µM]. In addition, the fluorescence, % of fluorescein control in test [6] is 0.0651% [at 18.6 µM]. The Potency result in test [8], in [10], in test [11], in [12] and in [16] was “inactive” in each case. Also, the call in test [13] and in [9] was inactive.

Consider `O=C(CS(=O)Cc1ccco1)NC/C=C\COc1cc(CN2CCCCC2)ccn1` (stereo not given), for which the call in test [2], in test [3], in [4], in [19], in test [5] and in test [6] was inactive. For the same compound, the outcome in test [7], in test [13] and in test [9] was inactive. The Potency result in [8], in test [10], in test [11], in test [12] and in test [16] was “inactive” each time.

Take `Cc1cccc(C)c1OCC(C)N` (stereo not given): the compound was called inactive in [1], in [2], in [3], in test [4], in test [5] and in test [6]. Besides, the result in test [7] and in test [9] was inactive. Moreover, the Potency result in test [16] is “inactive”.

Consider `On1nnc2ccccc21`, for which the compound was classed as inactive in test [1], in [2], in [3], in test [4], in test [5] and in [6]. The compound was called inactive in [7] and in test [9]. The Potency result in test [8] and in test [16] was “inactive” in each case. Also, in [12], the Potency is 0.616 µM (active).

With `C=CC(OCC)OCC`, the compound was called inactive in test [2], in test [3], in [4], in [5], in [6] and in test [7]. The Potency result in [10], in [11], in test [18], in [12] and in test [16] was “inactive” in each case.

`CCCC/C=C/C=C\C=O`: the outcome in test [2], in test [3], in test [4], in test [19], in test [5] and in test [6] was inactive. The compound was classed as inactive in test [7], in [9], in [20] and in [15]. The Potency in test [18] was 61.1 µM (active). Also, the Potency result in [16] and in test [17] was “inactive” each time.
